PubChem BioAssay (NCI)
Compounds without any hit were thinned out: in the full panel of roughly 83,000, 20% have a hit.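 Negative percent growth values reflect cell death: -40 means 40% of the cells present at the start died, and -100 means all died.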 Calls of active or inactive are those of the source. The calls were made as follows: active = growth percent below 10; inactive = the rest.

Tested on: NCI-H226 lung
Assay: NCI-60 one-dose screen, 48 h (100 = growth as untreated, 0 = no growth, -100 = all killed)
Settings: 10 µM unless noted

Row | SMILES | growth
1 | CCN(CC)c1ccc(/C=C2\Oc3ccc(O)c(I)c3C2=O)cc1 | 88.8% (inactive)
2 | CC1(c2ccc(Cl)cc2)OC(=O)CC(=O)O1 | 104% (inactive)
3 | Cc1csc(NC(c2ccccc2)c2c(C)nc3ccccn23)n1 (centres undefined) | 94.8% (inactive)
4 | COc1cc(-c2nc(N=Nc3c(O)[nH]c4ccc(Br)cc34)[nH]c(=O)c2C#N)cc(OC)c1OC | 84.1% (inactive)
5 | O=C1/C(=C/c2ccc(Cl)cc2)CN(C(=O)CCN2CCC(=NO)CC2)C/C1=C\c1ccc(Cl)cc1 | -20.5% (active)
6 | Cc1ccc(-c2cc3nc(C(Cl)Cl)nc(-c4ccccc4C)n3n2)cc1 | 100% (inactive)
7 | Nc1cccc(-c2nc3sccn3c2-c2ccnc(NCCNS(=O)(=O)c3ccc(C(F)(F)F)cc3)n2)c1 | 29.3% (inactive)
8 | FC(F)(F)c1cccc(-c2cn3c(ccc4ccccc43)n2)c1 | 94.6% (inactive)
9 | CCCCCCN1CSC(=S)N(CCCCCC)C1 | 92.3% (inactive)
10 | Oc1ccc2cc(Br)ccc2c1-c1c(O)ccc2cc(Br)ccc12 | 81.6% (inactive)
11 | C=C(C)[C@@H]1C[C@H](O)Cc2cc(F)ccc2N1 | 95.6% (inactive)
12 | NC1=NC(SCc2ccccc2CCl)c2ncn(Cc3ccccc3CCl)c2N1 (centres undefined) | 60.2% (inactive)
13 | COc1ccc(C(=O)c2cc(OC)c(OC)c(OC)c2OC)cc1O | 86.8% (inactive)
14 | CNc1ccc(Br)c2c1C(=O)c1ccccc1C2=O | 104% (inactive)
15 | Cc1cc(N/N=C/c2nc(-c3ccccc3)oc2C)c2cc(Br)ccc2n1 | 88.3% (inactive)
16 | CC(C)(C)n1cc(-c2ccnc(NCCCNS(=O)(=O)c3ccccc3)c2)c(-c2cccc(O)c2)n1 | 53.4% (inactive)
17 | O=C1Nc2ccc(Cl)cc2C12Nc1cc(Cl)ccc1S2 (centres undefined) | 105% (inactive)
18 | O=C1/C(=C/c2ccccc2)CN(C(=O)CCN2CCC(=NO)CC2)C/C1=C\c1ccccc1 | 104% (inactive)
19 | O=[N+]([O-])c1cccc(-c2nc3sccn3c2-c2ccnc(NCCCNS(=O)(=O)c3ccc(Cl)cc3)n2)c1 | 44.2% (inactive)
20 | Cc1ccc(S(=O)(=O)Nc2c(Br)cc(Br)cc2C(N)=O)cc1 | 102% (inactive)

Row | SMILES | growth
21 | CN(C[C@H]1Cc2c(cccc2N2CCN(Cc3ccccn3)CC2)CN1)[C@H]1CCCc2cccnc21 | 56.9% (inactive)
22 | CC(C)(C)OC(=O)NC(CSCc1ccccc1)C(=O)ON1C(=O)CCC1=O (centres undefined) | 110% (inactive)
23 | COc1ccc(-c2ccc(-c3ccc(C(=N)N)s3)s2)cc1Cl | 79.3% (inactive)
24 | O=[N+]([O-])c1ccc(C(c2ccccc2)c2ccccc2)cc1 | 100% (inactive)
25 | CCN(CC)c1ccc2[nH]c3c(C(N)=O)cc(=O)c(=O)c=3oc2c1 | 7.46% (active)
26 | CCNc1nc(S(=O)(=O)CC)nc2ccccc12 | 102% (inactive)
27 | CCC(=O)Oc1ccc(/C(=C(/C)Cc2cccc(OC)c2)c2ccc(OCCN(C)C)cc2)cc1 | 111% (inactive)
28 | Nc1nc(-c2ccccc2)c(CCCOc2ccc(NC(=O)CBr)cc2)c(=O)[nH]1 | 100% (inactive)
29 | CN(C)CCOC(=O)Nc1ccccc1Cl | 106% (inactive)
30 | c1ccc(-c2nnc(-c3ccccn3)s2)nc1 | 96.8% (inactive)
31 | COc1ccc(-c2nc(N3CCCC3=O)sc2Br)cc1OC | 93.8% (inactive)
32 | C=C1CCC2C3(C)COC(c4c(OC)cccc4OC)OC3CCC2(C)C1C/C=C1/C(=O)OCC1O (centres undefined) | 80.2% (inactive)
33 | c1cc2[nH]ncc2cc1-c1nc2ccc3[nH]ncc3c2c2c1CCC2 | 42.5% (inactive)
34 | COc1ccc2c(c1)[nH]c(=O)c1c3cc(OC)ccc3cn21 | 30.1% (inactive)
35 | NC(N)=Nc1nc2ccccc2o1 | 107% (inactive)
36 | Nc1ccc(C(=O)CSc2nc3ccccc3[nH]2)cc1 | 108% (inactive)
37 | CC(C)(C)n1cc(-c2ccnc(NCCCNS(=O)(=O)c3ccc(F)cc3)c2)c(-c2cccc(O)c2)n1 | 51.2% (inactive)
38 | COc1ccccc1CNCCCN1C(=O)c2ccc3c4c(ccc(c24)C1=O)C(=O)N(CCCNCCCCNCCCN)C3=O | -59.9% (active)
39 | O=C(CCl)N(C1CCCCC1)C1CCCCC1 | 105% (inactive)
